The values below come from PubChem BioAssay AID720553 (National Center for Advancing Translational Sciences (NCATS), 2013).

About 3,300 (0.97%) of roughly 340,000 compounds were called active. What follows is part of a selection rich in actives, with near analogues and random picks from the rest. Values without a mark were called inactive.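 How the source made its calls: active means maximum activity change below -70%; inconclusive means maximum activity change from -70% to -50%; inactive means maximum activity change above -50%.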
On the % scale 0 is the no-effect control and ±100 the full control effect.

This assay concerns Potassium voltage-gated channel subfamily H member 2, brain isoform KCNH2 3.1 (human). Briefly: qHTS for Inhibitors of KCHN2 3.1: Mutant qHTS. Particulars: U2OS KCNH2 3.1, thallium flux FluxOr; active compounds read low. The gist of the method:
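Virally transduced U2OS (3.1 isoform, 4 h infection in dark at RT) → overnight 37 C → FluxOr + Red40 in HBSS/HEPES, 45 min → stimulation buffer, 2 min kinetic read → rate constant vs DMSO controls.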
On the technique in general: In qHTS, concentration-response curves come from the screen itself.
As to `Cc1ccccc1Nc1nc(N)nc(CN2CCN(c3ccccn3)CC2)n1`, the activity change is -0.0863%.

On to `O=C(COc1ccc([N+](=O)[O-])cc1Cl)Nc1ccc2[nH]c(=O)[nH]c2c1`, for which the activity change is -113% (active).

In the case of `O=C(Nc1ccccc1N1CCN(C(=O)c2ccccc2)CC1)c1ccco1`, the activity change was -10.9%.

As for `Cc1ccc2[nH]c(=O)c(CN(CC3COCCO3)C(=O)Nc3ccccc3C)cc2c1` (stereo not given), the activity change is -106% (active).

Take `CC(C)(C)OC(=O)CNC(=O)c1[nH]cnc1C(=O)N[C@@H](Cc1ccccc1)C(=O)OCc1ccccc1`: the activity change was -2.87%.

Regarding `COc1ccc(C(=O)N2CCC(C(=O)Nc3ccc(C)cc3)CC2)cc1`, the activity change was -27%.

As to `O=C1c2cccc3cccc(c23)C(=O)N1CCCCCc1n[nH]c(=S)o1`, the activity change is -159% (active).

On to `O[C@H]1CN(Cc2cccs2)[C@@H](c2ccc(Cl)cc2)C[C@@H]1n1cc(C2CC2)nn1`, for which the activity change was 1.17%.

`O=C(N/N=C/c1ccc2c(c1)OCO2)C(=O)N1CCCC1`: the activity change is -5.78%.

For the compound `CCN(CC)C(=O)C1=C(C)N(Cc2ccccc2)C(=O)C(CC(=O)NC(c2ccccc2)c2ccccc2)C1` (stereo not given), the activity change was 0.781%.

`C=CCNC(=O)/C(=C\c1cccc([N+](=O)[O-])c1)NC(=O)c1ccccc1`: the activity change was -8.85%.

As to `CCCCCCNC(=O)O[C@H]1CN(C(=O)OC(C)C)N(C(=O)OC(C)C)[C@@H]2CN(S(=O)(=O)c3ccc(C)cc3)C[C@]12O`, the activity change is 0.662%.

For the compound `N#Cc1cccc(Nc2c3c(nc4ccccc24)CCCC3)c1`, the activity change is -94.8% (active).

For `Cc1ccccc1C(=O)Nc1cccc(-c2nnc(SCC(=O)O)n2C)c1`, the activity change was -82.3% (active).

In the case of `Nc1cc(=O)c2[nH]cnc2[nH]1`, the activity change is 4.52%.

Regarding `O=C(c1ncn2c1c(=O)[nH]c1ccccc12)N1CCc2ccccc2C1`, the activity change is -7.26%.

Consider `NS(=O)(=O)c1ccc(-c2ccc(/C=C3\SC(=O)NC3=O)o2)cc1`, for which the activity change is 14.4%.

In the case of `O=S(=O)(c1cccs1)N1CCc2ccccc2C1`, the activity change was 6.27%.

Take `CC(C)CC1C(=O)N(Cc2cn(Cc3ccco3)nn2)CCS(=O)(=O)N1Cc1ccc(-c2ccc(Cl)c(Cl)c2)cc1` (stereo not given): the activity change was -7.55%.

Take `O=C(Nc1cccc(C(=O)O)c1)/C(=C\c1ccccc1)NC(=O)c1ccc(Br)o1`: the activity change is 3.42%.

For the compound `COc1ccc(S(=O)(=O)N2CCN(CC(=O)N3CCNC3=O)CC2)cc1OC`, the activity change was 12.9%.

On to `CCn1c(-c2cccnc2Cl)nc2cc(C)c(C)cc21`, for which the activity change was 1.97%.

Regarding `COc1ccc(C(=O)C2CCCN(S(=O)(=O)c3cccc(C)c3)C2)c(C)c1` (stereo not given), the activity change was -2.34%.

Turning to `CSc1ncnc2c1ncn2CCCNCC1CCCCC1`, the activity change was -15.7%.

`C[C@@H]1CN([C@@H](C)CO)C(=O)CCCn2nncc2CO[C@H]1CN(C)Cc1ccc(C(F)(F)F)cc1`: the activity change was 15.2%.
